This is a sample that favours compounds with a hit; in the whole collection about 3% have one here.
GRP78 ERSR act – qHTS for Inducers of the Endoplasmic Reticulum Stress Response (ERSR) in Human Glioma: qHTS; U87-MG GRP78 promoter luciferase reporter, 16 h; Potency, µM, inactives show at the top dose activation, actives largely listed as activators; 420,000 tested, 0.02% active; AID 602332, 2012; also: potency is read from the fitted curve at half-maximal effect; series mostly up to about 76 µM; % of control where 0% means no effect; nearly all actives have a fitted effect of over 35% in size
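ERSR induction read as luciferase luminescence (Bright-Glo, 10 min at room temperature) in stably transfected human U87-MG glioma cells exposed to compounds for 16 h, using GRP78 as sensor.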
D3 antag – qHTS of D3 Dopamine Receptor Antagonist: qHTS; D3R cells, DiscoveRx beta-arrestin luminescence, antagonist mode; active compounds read low; max response, negative = inhibition, %; 360,000 tested, 2.5% active; D(3) dopamine receptor (Homo sapiens), P35462; in the data active = max response below about -50%; inconclusive = no clear call, values can overlap the other calls; also: % is scaled to controls: 0 for no effect and ±100 for the full control effect
Target sequence (P35462 whole entry, looked up): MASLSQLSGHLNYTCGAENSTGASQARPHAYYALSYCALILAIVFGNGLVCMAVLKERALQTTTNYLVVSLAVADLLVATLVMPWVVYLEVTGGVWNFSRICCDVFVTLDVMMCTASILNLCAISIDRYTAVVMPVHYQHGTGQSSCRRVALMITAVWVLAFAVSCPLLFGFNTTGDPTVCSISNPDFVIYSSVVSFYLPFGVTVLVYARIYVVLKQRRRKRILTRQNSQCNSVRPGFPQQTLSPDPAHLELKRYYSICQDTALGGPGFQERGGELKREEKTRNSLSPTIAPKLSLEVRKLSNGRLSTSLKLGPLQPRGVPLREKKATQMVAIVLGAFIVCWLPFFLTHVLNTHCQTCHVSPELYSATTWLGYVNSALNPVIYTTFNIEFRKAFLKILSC
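Cells plated overnight at 1500 cells/well, then exposed to library compounds with dopamine controls for 90 minutes at 37 degrees C. DiscoveRx reagent added for 30–60 minutes at room temperature; luminescence read, quantitative HTS format.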
DRD3 agonist – qHTS of D3 Dopamine Receptor Agonist: qHTS; D(3) dopamine receptor (Homo sapiens), P35462; D3R DiscoveRx beta-arrestin cells, luminescence, 90 min; max activation, %; 410,000 tested, 0.58% active; in the data active = max activation above about 30%; also: 0% is about no effect
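Agonist mode: compounds and dopamine controls were applied to plated cells for 90 min at 37 degrees C after an overnight attachment at 1500 cells/well. Luminescent read-out followed 30 - 60 minutes at room temperature with DiscoveRx detection reagent.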
Nrf2 ARE act – qHTS of Nrf2 Activators | AREc32 ARE-luciferase reporter (MCF7-derived line), luminescence, 24 h | Potency, µM (top dose mostly 46.1 µM), without a hit: top-dose activation, most hits filed as activators | 410,000 tested, 0.31% active; also: potency is read from the fitted curve at half-maximal effect; % of control where 0% means no effect; nearly all actives have a fitted effect of over 65% in size
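ARE activation measured as luciferase luminescence (Steady-Glo, 30 min RT) in AREc32_Fluc cells after 24 hr compound exposure at 37 deg C, 5% CO2; cells seeded overnight at 1000/well in OPTI-MEM, 5% FBS.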
The depositor's hits bear a star; ? = inconclusive; / = no result shown; [ ] = another dose, or the depositor's remark. Unless noted, calls follow the shape of the dose curve; as a rule, active = well fitted curve in the direction sought with a large enough effect; inconclusive = small, poorly fitted or top-dose-only effect, or another doubt; inactive = no such curve, though single readings can be large; an effect the other way counts as inactive or inconclusive.

SMILES	GRP78 ERSR act	D3 antag	DRD3 agonist	Nrf2 ARE act
OCC1(Cc2ccc(F)cc2F)CCCN(Cc2ccc(Cl)cc2)C1 (configuration not stated)	-4.1%	-83.2*	-21.0	0.5%
Nc1cccc2cccnc12	-2.7%	/	/	/
O=[N+]([O-])c1ccc(N2CCN(Cc3ccccc3)CC2)c2c1no[n+]2[O-]	-13.3%	-74.0*	-12.6	?
CN(C)CCCN1C(=O)c2cccc3cccc(c23)C1=O	-1.7%	3.5	-0.8	21.8%
COc1ccccc1CN1CCN(Cc2ccc3ccccc3c2)CC1	-2.7%	-89.8*	-1.9	0.1%
COc1ccc(N=Cc2c(O)n(-c3cccc(C)n3)c(=O)c3ccccc23)cc1	1.2%	2.5	1.6	-0.5%
CN1CCN(CCOC2Cc3ccccc3Sc3ccc(Cl)cc32)CC1 (configuration not stated)	-2.4%	-62.7*	-8.3	19.6%
CCOC(=O)C(c1ccccc1)C(Nc1cc(C(F)(F)F)cc(C(F)(F)F)c1)c1ccccn1 (configuration not stated)	-5.3%	-16.8	37.8*	-0.6%
Cc1nc2ccccn2c(=O)c1NC(=O)c1ccc(F)c(F)c1	-2.3%	/	-5.1	9.7%
O=[N+]([O-])c1ccc(N2CCN(Cc3ccccc3)CC2)nc1	1.4%	-12.0	-5.0	-0.5%
CC(C)(C)OC(=O)N1CCCN(C(c2cc3ccccc3o2)c2nnnn2C(C)(C)C)CC1 (configuration not stated)	/	2.0	5.8	5.0%
NS(=O)(=O)c1ccc(O)c(NC(=O)c2ccc([N+](=O)[O-])o2)c1	18.4%	-15.5	4.3	10µM*
Nc1ccccc1Oc1ccccc1	-4.8%	/	/	/
O=C(Nc1nc2ccccc2n1CCN1CCCCC1)C1CCCCC1	-4.0%	-62.1*	-14.7	2.3%
Cc1ccc(C(c2ccc(C)o2)c2cccc([N+](=O)[O-])c2O)o1	-2.2%	-73.4*	-2.1	0.2%
N#Cc1c(-c2ccc(F)cc2)cc(-c2cccnc2)nc1N	-1.7%	6.1	1.9	-0.3%
Cc1ccc(-n2c(-c3nn(C)c(C)c3Cl)n[nH]c2=S)cc1	-3.8%	-57.1*	-3.3	-0.8%
O=C(NC(c1ccc2ccccc2n1)c1cccs1)C1CCN(Cc2cccc(C(F)(F)F)c2)CC1 (configuration not stated)	-0.5%	?	-23.9	7.6%[9.22 µM]
CCC1=NN(C(=O)C(=O)NCCc2ccccc2)C(O)(C(F)(F)F)C1 (configuration not stated)	0.0%	-64.6*	-15.6	-0.6%
CCN1CCN(C(=O)c2cnn(-c3ncc4c(n3)-c3ccccc3CCC4)c2COC)CC1	-2.8%	/	/	/
CCc1ccccc1NC(=S)NC1CC2CCCC(C1)N2Cc1cccs1 (configuration not stated)	-2.1%	-75.9*	-34.9	0.3%
c1cncc(OC2CCN(Cc3ccc4c(c3)CN(Cc3ccc5c(c3)OCCO5)CCO4)CC2)c1	-3.8%	/	/	/
CCC(=O)Oc1ccc2c(c1)O/C(=C\c1ccco1)C2=O	4.6%	-1.9	10.9	7.94µM*
Cc1cccc(NC(=S)NC2CC3CCCC(C2)N3Cc2cccs2)c1C (configuration not stated)	-2.4%	-72.3*	-30.4	1.5%
c1ccc(-c2ccccc2OCCCN2CCCCCC2)cc1	-3.5%	?	-1.3	0.3%
O=C(Cn1cnc2ccccc2c1=O)Nc1cccc(-c2nnc3n2CCCCC3)c1	-2.8%	-50.9*	-0.5	1.4%
O=C(C1=C(c2ccccc2)C(=O)c2ccccc2C1=O)c1ccccc1	-9.8%	-95.3*	-26.5	-2.2%
O=C(CCN1CCN(Cc2ccccc2)CC1)Nc1cccc(Cl)c1	-3.1%	-58.8*	0.3	0.1%
